22 compounds from PubChem BioAssay can be followed below.

Active and inactive are the calls of the source.

The nature of the assay: resazurin metabolic signal in A549 cells – cell-based, resazurin fluorescence, 24 h, PK04 Diversity Set, profiling panel (AID 1171). Note: test concentration not given here. Particulars: A549 viability, higher = more signal, called active from +8 up or from −8 down. (Resazurin is reduced to fluorescent resorufin, in cell work by metabolically active cells.)
For the compound `CC(C)C(CO)N1C(=O)[C@@H]2C3C(=O)OCCC/C=C\[C@H]3OC23C=CCN(C(C)(C)C)C(=O)[C@@H]13` (some centres not stated), the z-score was -0.265 (inactive).
As to `COCCCNC(=O)[C@@]1(Cc2ccccc2N=[N+]=[N-])N=C(c2ccc(OCCCO)cc2)O[C@H]1c1ccccc1`, the z-score was 0.308 (inactive).
The same measure for `CN1C(=O)C2C=CC(C(O)c3ccc(F)cc3)N(Nc3ccccc3)C2C1=O` (configuration not stated): -0.369 (inactive); for `COCCOC(=O)N1C(=O)[C@@]2(c3cc(C#CC4=CCCCC4)ccc31)[C@H](c1ccc(OCCO)cc1)N1[C@H](c3ccccc3)[C@H](c3ccccc3)OC(=O)[C@H]1[C@@H]2C(=O)NC[C@H](O)c1ccccc1`: 0.607 (inactive); for `COC(=O)C1=CC(CCCO)=CC(C2CC2)N(C)C=C1C(=O)OC` (configuration not stated): -0.951 (inactive).
As to `O=C(NCC(F)(F)F)[C@@H]1c2ccccc2C(=O)N(Cc2ccc(OC(F)(F)F)cc2)[C@H]1c1ccc(CO)cc1`, the z-score is 1.01 (inactive).
Turning to `COc1cccc(/C=C/C=O)c1`, the z-score was 0.336 (inactive).
Consider `COC(=O)C(CC#Cc1ccc2c(c1)[C@]1(C(=O)N2)[C@H](c2ccccc2OCCO)N2[C@H](c3ccccc3)[C@H](c3ccccc3)OC(=O)[C@H]2[C@@H]1C(=O)NC[C@H](O)c1ccccc1)C(=O)OC`, for which the z-score is 0.107 (inactive).
Turning to `CC(C)OC(=O)C=C1C[C@@H](c2ccc(C(F)(F)F)cc2)O[C@@H](c2ccc(C(F)(F)F)cc2)O1`, the z-score is 0.452 (inactive).
Turning to `CN(C)C(=O)[C@@]1(Cc2ccccc2CN=[N+]=[N-])N=C(c2ccc(OCCCO)cc2)O[C@H]1c1ccccc1CN=[N+]=[N-]`, the z-score was -0.67 (inactive).
To `CCCNC(=O)[C@@]1(c2ccc([N+](=O)[O-])cc2)CC(=O)N(C2CCCCC2)[C@@H]1c1ccc(CO)cc1` belongs 1.13 (inactive); to `CC(C)N1C(=O)C[C@@](C(=O)NCCCN(C)C)(c2ccc([N+](=O)[O-])cc2)[C@H]1c1ccc(CO)cc1`, -0.28 (inactive); to `O=C1N(Cc2ccccc2)Cc2ccccc2[C@@H]2OC(c3ccc(OCCCO)cc3)=N[C@]12CCS(=O)(=O)c1ccccc1`, 0.403 (inactive).
For `COC(=O)[C@@]1(Cc2ccc(OC)cc2)[C@@H]2C(=CC(=O)[C@H]2CC(=O)C(=O)N(C)C)CN1C(=O)c1ccccc1`, the z-score is -1.34 (inactive).
The same measure for `COc1ccc([Si](C)(C)[C@@H]2[C@@H](CC(=O)N3Cc4ccccc4C[C@H]3CO)O[C@]3(C(=O)N(C)c4ccccc43)[C@H]2C)cc1`: -1.42 (inactive).
To `C=C[C@@H](COC(C)=O)N(C(=O)OC(C)(C)C)S(=O)(=O)c1ccc(Br)cc1` belongs -0.586 (inactive); to `C=CCOC(=O)[C@H]1[C@@H]2C(=O)O[C@@H](c3ccccc3)[C@@H](c3ccccc3)N2[C@@H](c2ccc(OCCOC(=O)[C@@H]3C[C@@H]4C(=O)N[C@@H](CCCCNC(C)=O)C(=O)N4[C@@H]3c3ccc(O)cc3)cc2)[C@]12C(=O)Nc1ccc(I)cc12`, -0.389 (inactive).
For `O=c1n(-c2ccccc2)c(=O)n2n1CC(COc1ccccc1)=C([C@H](O)CCc1ccccc1)[C@@H]2CO`, the z-score was -0.962 (inactive).
The same measure for `CN(C)C(=O)[C@]1(CCS(=O)(=O)c2ccccc2)N=C(c2ccc(OCCCO)cc2)O[C@@H]1c1ccccc1N=[N+]=[N-]`: -0.859 (inactive); for `COC(=O)[C@@]1(Cc2ccccc2)[C@@H]2C(=CC(=O)[C@H]2CC(=O)C(=O)N(C)C)CN1C(=O)c1ccccc1`: -1.11 (inactive); for `CCOC(=O)C[C@H]1[C@H](OC(=O)Cc2ccc3c(c2)OCO3)[C@@H](NC(=O)Cc2ccc(OC)cc2)c2cc(OCCCO)ccc2N1C(=O)c1ccc2ccccc2n1`: -0.23 (inactive).
The same measure for `CC1CC/C=C\[C@H]2OC34C=CCN(C(C)C)C(=O)[C@H]3N(CCCCCCO)C(=O)[C@@H]4C2C(=O)O1` (some centres not stated): 0.599 (inactive).
